# Vc quorum ag – inducers of Vibrio cholerae quorum light production without autoinducers | V. cholerae BH1578 lux reporter, luminescence, 6 h | activation, % at 18.7 µM | 0.16% of 350,000 active | AID 588436; in the data active = activation mostly above about 9.7%, no sharp cut-off
# PrPC surface inh – reduces human prion protein on the cell surface | P04156 | cell surface PrPC, TR-FRET read-out | inhibition, % at 13.8 µM | 0.43% of 370,000 active; in the data active = inhibition above about 24%
# Mtb FBA inh – inhibits M. tuberculosis FBA enzyme. P9WQA3. purified M. tuberculosis FBA, fluorescence read-out. 2.3% of 360,000 active. inhibition, % at 1 µM. AID 588726; in the data active = inhibition above about 27%
# Target sequence (P9WQA3 whole entry, looked up): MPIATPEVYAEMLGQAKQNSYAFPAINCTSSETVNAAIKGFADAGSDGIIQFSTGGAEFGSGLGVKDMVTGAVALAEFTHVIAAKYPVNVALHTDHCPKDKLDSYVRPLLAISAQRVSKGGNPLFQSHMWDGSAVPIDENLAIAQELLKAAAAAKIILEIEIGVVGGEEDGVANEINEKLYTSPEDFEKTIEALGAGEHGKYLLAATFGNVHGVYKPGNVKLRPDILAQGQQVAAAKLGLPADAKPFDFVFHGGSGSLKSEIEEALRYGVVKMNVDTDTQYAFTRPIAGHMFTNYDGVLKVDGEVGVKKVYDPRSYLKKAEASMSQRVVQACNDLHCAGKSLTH
# SARS 3CLpro inh – SARS-CoV 3CLpro protease inhibition. 0.14% of 290,000 active. P0C6X7. inhibition, % at 6 µM. recombinant SARS-CoV 3CLpro, quenched FRET peptide cleavage; in the data active = inhibition above about 12%
# GDH-TPI counter – GDH-TPI coupled enzyme inhibition counter-screen. GDH-TPI coupled enzyme counterscreen, NADH absorbance. AID 588335. 1.2% of 360,000 active. inhibition, % at 4.8 µM; in the data active = inhibition above about 30%
# PrPC confirm – confirmation of inhibitors of cell surface human prion protein. inhibition, % at 13.8 µM. shares compounds with PrPC surface inh. cell surface PrPC level, TR-FRET. 65% of 1,500 active; in the data active = inhibition above about 25%
# LD9 cytotox – LD9 cell cytotoxicity, PrPc inhibitor counter-screen | shares compounds with PrPC surface inh | LD9 cells cytotoxicity, luminescence viability | inhibition, % at 13.8 µM | 29% of 1,500 active; in the data active = inhibition above about 9.5%
# Numbers stand for hits; . = inactive; / = not tested or not shown. A selection: hits, their analogues and other compounds. The true share with any hit is near 3.9%.
SMILES,Vc quorum ag,PrPC surface inh,Mtb FBA inh,SARS 3CLpro inh,GDH-TPI counter,PrPC confirm,LD9 cytotox
Cc1ccnc2nc(C(=O)OCC(=O)N(CC(C)C)C3CCS(=O)(=O)C3)nn12 (centres undefined),.,.,.,/,.,/,/
Cc1onc(-c2c(F)cccc2Cl)c1C(=O)Nc1nnc(C(F)(F)F)s1,.,62,.,.,.,81,.
CC(OC(=O)c1ccc(C(C)(C)C)cc1)C(=O)NC1CCCCC1C (centres undefined),.,.,.,.,.,/,/
CC(=O)N1C(C(=O)O)Cc2c([nH]c3ccccc23)C1C (centres undefined),.,.,.,.,.,/,/
NC(=O)N/N=C/c1ccc(-c2cccc(C(F)(F)F)c2)o1,.,.,.,.,.,/,/
C[C@@H]1CN([C@H](C)CO)C(=O)CCCn2nncc2CO[C@@H]1CN(C)S(=O)(=O)c1ccc2c(c1)OCCCO2,.,.,.,/,.,/,/
Cc1ccc(NC(=O)c2cc(S(=O)(=O)N(C)C)ccc2N2CCCC2)cc1F,.,63,.,.,.,54,.
CC(Sc1cnc2ccccc2n1)C(=O)O (centres undefined),.,39,.,.,.,47,.
CCN(CC(=O)NCc1ccco1)S(=O)(=O)c1ccc(OC)cc1,.,.,.,/,.,/,/
Cc1cccc(Oc2ccc(Cl)cc2N)c1,.,.,.,.,.,/,/
Brc1ccc(-c2nn3c(-c4ccco4)nnc3s2)o1,.,62,.,.,.,76,.
COc1cccc(CNC(=O)[C@H]2CCCN2C(=O)[C@H]2CCCN2S(=O)(=O)c2cccc(C)c2)c1,/,.,/,/,/,/,/
CC[C@H](C)[C@@H]1NC(=O)[C@@H](CC(C)C)NC(=O)[C@H](C(C)C)NC(=O)[C@H]2CSSC[C@H](NC1=O)C(=O)N2,/,41,.,/,/,47,99
COc1ccc(C(N)c2csc(Nc3ncccn3)n2)cc1 (centres undefined),.,36,.,/,.,.,.
Cc1cc(SC(C)C(=O)O)nc2ccccc12 (centres undefined),.,46,.,.,.,76,.
CCCS(=O)(=O)c1c(S(=O)(=O)CCC)c2cnccn2c1C(=O)c1ccc(OC)cc1,.,.,.,.,.,/,/
CN(C)S(=O)(=O)c1ccc2c(c1)nc(CCC(=O)NCC(=O)Nc1ccc(F)c(F)c1F)n2C,.,.,.,/,.,/,/
CC1(C)CC(=O)N(CC(=O)N2CCN(c3ccc(F)cc3)CC2)c2ccccc2S1(=O)=O,/,.,/,/,/,/,/
Cc1nc(N2CCN(Cc3ccc4c(c3)OCO4)CC2)c2oc3ccccc3c2n1,.,48,.,/,.,.,15
COc1ccc(C(=O)Nc2ccc(NC(=O)c3cc(OC)c(OC)c(OC)c3)cn2)cc1,.,43,.,.,.,38,.
Cc1ccc(S(=O)(=O)c2c(C)nn(-c3ccccc3)c2OC(=O)c2ccco2)cc1,.,.,.,.,.,/,/
O=C(Nc1ccc2c(c1)OCO2)c1cc(-c2ccc(O)cc2)on1,.,32,.,.,.,.,.
O=C(Nc1nccs1)c1ccc(COc2ccccc2Br)o1,.,26,.,.,.,.,.
Cc1ccc(-n2nc3ccc(NC(=S)NC(=O)/C=C/c4ccco4)cc3n2)cc1,.,65,.,.,.,42,.
O=C(CSc1nnc(-c2ccccn2)n1-c1ccccc1)Nc1cccc2ccccc12,/,.,/,/,/,/,/
SMILES,Vc quorum ag,PrPC surface inh,Mtb FBA inh,SARS 3CLpro inh,GDH-TPI counter,PrPC confirm,LD9 cytotox
CCOC(=O)c1cccc(C(=O)OCC)n1,.,.,.,.,.,/,/
COc1ccc(CC(N)c2csc(Nc3ncccn3)n2)cc1 (centres undefined),.,38,.,/,.,38,.
N#CCC(N)=C(C#N)C#N,.,61,.,.,.,.,.
CCOC(=O)NC(=O)CSc1ccc2ccccc2n1,.,49,.,.,.,49,.
CCCCn1c(N)c(N(CCOC)C(=O)c2c(CC)noc2C)c(=O)[nH]c1=O,.,.,.,/,.,/,/
CCC(CC)n1c(C)cc(=O)n1C(CC)CC,.,.,.,/,.,/,/
Cn1c(SCc2c(Cl)cccc2Cl)nnc1-c1ccc2nonc2c1,.,.,.,.,.,/,/

# Screening results (PubChem)
